# From PubChem BioAssay AID1259343 (VanderVen Lab, College of Veterinary Medicine, Cornell …, 2017)
# Hit rate of the full screen: of about 6,200 compounds, about 2,900 (47%) were called active. Rule as the data show it: active = inhibition above about 50%; inactive = the rest. The set was probably picked from earlier hits. This is one part of the list.
# Test: Mycobacterium tuberculosis growth inhibition, primary screen (AID 1259343)
# Details: inhibition: at 10 µM, active compounds read high; outcome: 10 uM
row,Compound,inhibition
1,O=C(O)c1cc(-c2ccc(F)cc2)nc2cc(-c3ccccc3)nn12,67.1% (active)
2,CCOc1cccc(OCc2nc(-c3ccco3)oc2C)c1,75.2% (active)
3,O=C(Nc1ccc(-c2cnc(C3CC3)o2)cc1)C1CCCC1,-17.9% (inactive)
4,c1ccc2c(CCNc3ccc(Nc4ccncc4)cc3)c[nH]c2c1,72.8% (active)
5,O=C(NNC(=O)C12CC3CC(CC(C3)C1)C2)c1sccc1-n1cccc1,61.1% (active)
6,O=C(Cc1ccc(-c2ccccc2)cc1)NCC(c1ccsc1)N1CCCC1 (stereo not given),37.7% (inactive)
7,Cn1c2ccccc2n2c3ncccc3c(=O)c(C#N)c12,41.8% (inactive)
8,CC(C)NC(=O)NC(=O)COC(=O)C1CC1,23.7% (inactive)
9,CC(NC(=O)C1CC(c2cccc(F)c2)=NO1)c1ccc(F)cc1F (stereo not given),84.1% (active)
10,O=[N+]([O-])c1ccc(O)c2ncccc12,102% (active)
11,CCCCOC(=O)c1ccc(N/C=C(\C#N)c2nc(C3CC3)cs2)cc1,79.1% (active)
12,N#Cc1nc(COc2ccc(Br)cc2)oc1NCCCn1ccnc1,62.4% (active)
13,NC(Cc1ccc(C(F)(F)F)cc1)c1csc(Nc2nccc(C(F)(F)F)n2)n1 (stereo not given),94.8% (active)
14,O=C(Nc1ccc(SCc2cccnc2)cc1)C1=COCCO1,61% (active)
15,CNC(=O)Cc1noc(-c2cc3c(s2)CCCCCC3)n1,43.5% (inactive)
16,CCCc1cc(=O)[nH]c(-n2nc(C)cc2NC(=O)CC(c2ccccc2)c2ccccc2)n1,101% (active)
17,O=C(NCC1Cc2ccccc2O1)c1ccc(Cl)s1 (stereo not given),53.1% (active)
18,CCCc1nnc(-c2cc3ccccc3[nH]2)o1,38.4% (inactive)
19,COc1cc(OC)c(OC)cc1C=NNc1ccc(F)cc1F,84.3% (active)
20,CCN(CC1COc2ccccc2O1)C(=O)NCc1sccc1C (stereo not given),-23.5% (inactive)
21,Clc1ccc2nc(Cl)c3nnnn3c2c1,102% (active)
22,O=C(Cc1cccc(F)c1)NCc1ccc(Cl)s1,64.5% (active)

row,Compound,inhibition
1,O=C(NCCc1ccc(F)cc1)c1ccc(-c2ccc3c(c2)OCO3)s1,66.8% (active)
2,CC(C)(C)c1csc(-c2cccc(OCC(N)=O)c2)n1,35.2% (inactive)
3,O=C(NCc1ccccc1)c1cccc(OC2CCN(C3Cc4ccccc4C3)CC2)c1,82.7% (active)
4,O=C(O)c1cccc(=O)n1CCOc1ccccc1Cl,53.1% (active)
5,FC(F)(F)c1cnc(NCc2ccc3c(c2)OCCO3)c(Cl)c1,25.7% (inactive)
6,O=C(c1ccc(-c2ccccc2)cc1)C1CCCN(C(=O)c2ccc3nccnc3c2)C1 (stereo not given),18.2% (inactive)
7,Cc1cc(NC(=O)C(C)Oc2ccc3c(=O)c(-c4ccccc4)c(C)oc3c2)no1 (stereo not given),70.1% (active)
8,CCCc1cc(=O)[nH]c(-n2nc(C)cc2NC(=O)c2cccs2)n1,100% (active)
9,FC(F)(F)c1ccc(-c2cnnc(N3CCC(c4ccncc4)CC3)n2)cc1,37.4% (inactive)
10,CN(Cc1cccc2cnccc12)S(=O)(=O)NCc1ccccc1,20.2% (inactive)
11,Cc1cc(OCCN2CCN(Cc3ccccc3)CC2)ccc1I,88.7% (active)
12,COc1ccc(Cl)cc1C(=O)Nc1cc(C)nn1-c1nc(C)c(C)c(=O)[nH]1,100% (active)
13,CC1CCN(S(=O)(=O)NC(C)c2ccc(F)cc2)CC1 (stereo not given),17.4% (inactive)
14,COc1ccc(C(C)O)cc1CSc1nc2ccccc2s1 (stereo not given),40.5% (inactive)
15,CC(=O)c1ccc(C(=O)N(C)C(C)c2ccc(Cl)cc2)s1 (stereo not given),25.1% (inactive)
16,Cc1ccc(CN(C)CC(=O)Nc2cc(Cl)ccc2C#N)cc1,-19.5% (inactive)
17,Cc1nccn1CC(O)Cn1c2ccc(Cl)cc2c2cc(Cl)ccc21 (stereo not given),66.4% (active)
18,COC(=O)c1cccc(S(=O)(=O)N(C)Cc2ccc(C)cc2C)c1,82.9% (active)
19,Cc1cc(C)c(-c2nc(NC(=O)C3=COCCO3)sc2C)cc1C,11.4% (inactive)
20,Cc1cccc(C)c1OC1CN(C(=O)C(=O)c2ccco2)C1,45.6% (inactive)
21,Cc1cc(=O)[nH]c(-n2nc(C3CC3)cc2NC(=O)COc2ccc(Cl)cc2)n1,100% (active)
22,O=S(=O)(c1cc(Br)ccc1Br)N1CCCc2ccccc21,7.14% (inactive)

row,Compound,inhibition
1,O=c1[nH]nc(-c2ccccc2O)n1-c1ccc(Br)cc1,-5.57% (inactive)
2,OC1(c2cccs2)C[N+]2=C(SCC2)N1c1ccccc1 (stereo not given),-3.48% (inactive)
3,OC(c1ccc(Cl)cc1)c1ccc(OC(F)F)cc1 (stereo not given),19.4% (inactive)
4,CC(C)=CCCC(C)(O)c1cc(C(N)=O)no1 (stereo not given),32.2% (inactive)
5,COc1ccccc1-c1c(C)[nH]n2c(=O)cc(-c3ccc([N+](=O)[O-])cc3)nc12,77.8% (active)
6,O=C(Nc1ccccn1)C1CCN(c2cccc(C(F)(F)F)n2)CC1,92.4% (active)
7,O=C(NCCc1ccc2c(c1)OCCO2)C12CC3CC(CC(C3)C1)C2,45.1% (inactive)
8,CCCc1nc(-c2ccc(S(N)(=O)=O)cc2)cs1,-6.09% (inactive)
9,CCCCSc1nsc(NC(C)=O)n1,71.7% (active)
10,COCC(C)Nc1ncnc2c1c(-c1ccccc1)cn2-c1ccc(OC)cc1 (stereo not given),-15.1% (inactive)
11,Cc1ccc(-c2ccc(=O)n(Cc3ccccc3)n2)cc1,24% (inactive)
12,COc1cccc(C(=O)Nc2cc(C)nn2-c2nc(C)c(C)c(=O)[nH]2)c1OC,7.56% (inactive)
13,C=CCNC(=O)c1cccc(I)c1,-37.8% (inactive)
14,Fc1ccc(Br)cc1C1Nc2cccc3cccc(c23)N1,14.4% (inactive)
15,CCN(CC)c1ccc2cc(-c3csc(N/N=C\c4ccc(OC)cc4)n3)c(=O)oc2c1,25.9% (inactive)
16,CC(=O)Oc1ccc2c(=O)c(-c3ccc4c(c3)OCCO4)c(C)oc2c1OC(C)=O,26.1% (inactive)
17,O=C(O)CCCSc1ncnc2sc3c(c12)CCCC3,51% (active)
18,CNC(=O)COc1ccc(-c2cccc(-n3cccn3)c2)cc1,54.7% (active)
19,O=C(Cc1noc(C2CC2c2ccc(Cl)cc2)n1)NC1CCCC1 (stereo not given),91.9% (active)
20,c1ccc(Cc2nc(CCOc3ccccc3)n[nH]2)cc1,36.5% (inactive)
21,CCCCN(C)c1ccc(C(=O)N2CCc3sccc3C2)cc1,9.79% (inactive)
